# The full ranking holds about 2,900 compounds; the median of “NF-kB SEAP reporter activity, fold change vs agonist alone” is about 0.99, and the highest 2% start at about 2.6. Shown is part of a subset that was picked to be rich in the highest values.
# Tests used:
# RAW-Dual [1] = test: NF-kB SEAP reporter activity, fold change vs agonist alone; cytotoxicity flag (confluency mask): not cytotoxic; higher = enhanced NF-kB activity
# Outline: (§1)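 RAW-Dual macrophages (50,000 cells/well in DMEM, 384-well plates) received 50 nL of library stock by pin tool, then a PRR agonist 1 h later, and were kept at 37 °C, 5% CO2. After 20 hours, supernatant was read for IRF by QuantiLuc luminescence and for NF-κB by QuantiBlue absorbance at 620 nm. Reporter activity is fold change over agonist-alone wells. Cytotoxic wells had IncuCyte confluency below 70% of agonist controls in both mask sets.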
# RAW-Dual [2] = test: NF-kB SEAP reporter activity, fold change vs agonist alone; higher = enhanced NF-kB activity
# Outline: as §1
# RAW-Dual [3] = test: NF-kB SEAP reporter activity, fold change vs agonist alone; cytotoxicity flag (confluency mask): cytotoxic (confluency <70% of control); higher = enhanced NF-kB activity
# Outline: as §1
# [4] = agonist: ODN 1826 (TLR9) 0.5 ug/mL
# [5] = agonist: Pam2CSK4 (TLR2/6) 0.1 ug/mL
# [6] = agonist: Pam3CSK4 (TLR2/1) 0.1 ug/mL
# [7] = library stock concentration (final ~1000-fold dilution): 10 mM, cytotoxicity flag (confluency mask): not cytotoxic, agonist: MPLA (TLR4) […]
# [8] = library stock concentration (final ~1000-fold dilution): 10 mM, cytotoxicity flag (confluency mask): not cytotoxic, agonist: Imiquimod (TLR7) […]
# [9] = library stock concentration (final ~1000-fold dilution): 2 mM, cytotoxicity flag (confluency mask): not cytotoxic, agonist: Imiquimod (TLR7) […]
# [10] = library stock concentration (final ~1000-fold dilution): 2 mM, cytotoxicity flag (confluency mask): not cytotoxic, agonist: MPLA (TLR4) […]
structure (smiles),measurement,setting,value
COC1CC2CCC(C)C(O)(O2)C(=O)C(=O)N2CCCCC2C(=O)OC(C(C)CC2CCC(O)C(OC)C2)CC(=O)C(C)C=C(C)C(O)C(OC)C(=O)C(C)CC(C)C=CC=CC=C1C (centres undefined) (library stock concentration (final ~1000-fold dilution): 10 mM),NF-kB SEAP reporter activity,RAW-Dual [1]; agonist: LPS (TLR4) 0.1 ug/mL,1.57
same,NF-kB SEAP reporter activity,RAW-Dual [1]; [4],1.11
same,NF-kB SEAP reporter activity,RAW-Dual [1]; [5],0.536
same,NF-kB SEAP reporter activity,RAW-Dual [1]; [6],0.77
COC1CC2CCC(C)C(O)(O2)C(=O)C(=O)N2CCCCC2C(=O)OC(C(C)CC2CCC(O)C(OC)C2)CC(=O)C(C)C=C(C)C(O)C(OC)C(=O)C(C)CC(C)C=CC=CC=C1C (centres undefined) (library stock concentration (final ~1000-fold dilution): .1 mM),NF-kB SEAP reporter activity,RAW-Dual [1]; agonist: LPS (TLR4) 0.1 ug/mL,1.2
same,NF-kB SEAP reporter activity,RAW-Dual [1]; [4],1.31
same,NF-kB SEAP reporter activity,RAW-Dual [1]; [5],1.53
same,NF-kB SEAP reporter activity,RAW-Dual [1]; [6],1.44
NS(=O)(=O)c1ccccc1 (library stock concentration (final ~1000-fold dilution): 10 mM),NF-kB SEAP reporter activity,RAW-Dual [1]; agonist: LPS (TLR4) 0.1 ug/mL,1.04
same,NF-kB SEAP reporter activity,RAW-Dual [1]; [4],0.987
same,NF-kB SEAP reporter activity,RAW-Dual [1]; [5],1.07
same,NF-kB SEAP reporter activity,RAW-Dual [1]; [6],0.771
NS(=O)(=O)c1ccccc1,NF-kB SEAP reporter activity,RAW-Dual [2]; [7],1.11
C=CC1CN2CCC1CC2C(O)c1ccnc2ccc(OC)cc12.C=CC1CN2CCC1CC2C(O)c1ccnc2ccc(OC)cc12.O.O.O=S(=O)(O)O (centres undefined) (library stock concentration (final ~1000-fold dilution): 10 mM),NF-kB SEAP reporter activity,RAW-Dual [1]; agonist: LPS (TLR4) 0.1 ug/mL,1.16
same,NF-kB SEAP reporter activity,RAW-Dual [1]; [4],0.531
same,NF-kB SEAP reporter activity,RAW-Dual [1]; [5],1.35
same,NF-kB SEAP reporter activity,RAW-Dual [1]; [6],1.05
C=CC1CN2CCC1CC2C(O)c1ccnc2ccc(OC)cc12.C=CC1CN2CCC1CC2C(O)c1ccnc2ccc(OC)cc12.O.O.O=S(=O)(O)O (centres undefined),NF-kB SEAP reporter activity,RAW-Dual [2]; [8],1.06
same,NF-kB SEAP reporter activity,RAW-Dual [2]; [7],0.931
CN(C)Cc1ccc(S(=O)(=O)n2ccc(/C=C/C(=O)NO)c2)cc1 (library stock concentration (final ~1000-fold dilution): 10 mM),NF-kB SEAP reporter activity,RAW-Dual [1]; agonist: LPS (TLR4) 0.1 ug/mL,4.18
same,NF-kB SEAP reporter activity,RAW-Dual [1]; [4],0.95
same,NF-kB SEAP reporter activity,RAW-Dual [1]; [5],1.03
same,NF-kB SEAP reporter activity,RAW-Dual [1]; [6],0.94
CN(C)Cc1ccc(S(=O)(=O)n2ccc(/C=C/C(=O)NO)c2)cc1,NF-kB SEAP reporter activity,RAW-Dual [2]; [8],1.01
same,NF-kB SEAP reporter activity,RAW-Dual [2]; [7],0.905
CC1(Cn2ccnn2)C(C(=O)O)N2C(=O)CC2S1(=O)=O (centres undefined),NF-kB SEAP reporter activity,RAW-Dual [2]; [8],1.06
same,NF-kB SEAP reporter activity,RAW-Dual [2]; [7],0.964
CC1(Cn2ccnn2)C(C(=O)O)N2C(=O)CC2S1(=O)=O (centres undefined) (library stock concentration (final ~1000-fold dilution): 10 mM),NF-kB SEAP reporter activity,RAW-Dual [1]; agonist: LPS (TLR4) 0.1 ug/mL,0.971
same,NF-kB SEAP reporter activity,RAW-Dual [1]; [4],1.03
same,NF-kB SEAP reporter activity,RAW-Dual [1]; [5],0.946
same,NF-kB SEAP reporter activity,RAW-Dual [1]; [6],1.06
CC(C)Nc1cc(-c2c[nH]c(C(=O)NC(CO)c3cccc(Cl)c3)c2)c(Cl)cn1 (centres undefined),NF-kB SEAP reporter activity,RAW-Dual [2]; [8],0.128
same,NF-kB SEAP reporter activity,RAW-Dual [2]; [7],0.246
CC(C)Nc1cc(-c2c[nH]c(C(=O)NC(CO)c3cccc(Cl)c3)c2)c(Cl)cn1 (centres undefined) (library stock concentration (final ~1000-fold dilution): 10 mM),NF-kB SEAP reporter activity,RAW-Dual [1]; agonist: LPS (TLR4) 0.1 ug/mL,0.201
same,NF-kB SEAP reporter activity,RAW-Dual [1]; [4],0.189
same,NF-kB SEAP reporter activity,RAW-Dual [1]; [5],0.0811
same,NF-kB SEAP reporter activity,RAW-Dual [1]; [6],0.114
CC#Cc1cncc(-c2ccc3c(c2)C2(N=C(C)C(N)=N2)C2(CCC(OC)CC2)C3)c1 (centres undefined),NF-kB SEAP reporter activity,RAW-Dual [2]; [8],1.18
same,NF-kB SEAP reporter activity,RAW-Dual [2]; [7],1.01
CC#Cc1cncc(-c2ccc3c(c2)C2(N=C(C)C(N)=N2)C2(CCC(OC)CC2)C3)c1 (centres undefined) (library stock concentration (final ~1000-fold dilution): 10 mM),NF-kB SEAP reporter activity,RAW-Dual [1]; agonist: LPS (TLR4) 0.1 ug/mL,1.15
same,NF-kB SEAP reporter activity,RAW-Dual [1]; [4],0.723
same,NF-kB SEAP reporter activity,RAW-Dual [1]; [5],0.809
same,NF-kB SEAP reporter activity,RAW-Dual [1]; [6],0.972
COc1cc(N2CCC(N3CCN(C)CC3)CC2)ccc1Nc1ncc(Cl)c(Nc2ccccc2S(=O)(=O)C(C)C)n1 (library stock concentration (final ~1000-fold dilution): 2 mM),NF-kB SEAP reporter activity,RAW-Dual [1]; agonist: LPS (TLR4) 0.1 ug/mL,1.66
same,NF-kB SEAP reporter activity,RAW-Dual [1]; [4],0.603
same,NF-kB SEAP reporter activity,RAW-Dual [1]; [5],0.757
same,NF-kB SEAP reporter activity,RAW-Dual [1]; [6],1.2
Cc1cc(Nc2ncc(Cl)c(Nc3ccccc3S(=O)(=O)C(C)C)n2)c(OC(C)C)cc1C1CCNCC1,NF-kB SEAP reporter activity,"RAW-Dual [2]; library stock concentration (final ~1000-fold dilution): 10 mM, cytotoxicity flag (confluency mask): cytotoxic (confluency <70% of control), agonist: Imiquimod (TLR7) […]",2.07
same,NF-kB SEAP reporter activity,"RAW-Dual [2]; library stock concentration (final ~1000-fold dilution): 10 mM, cytotoxicity flag (confluency mask): cytotoxic (confluency <70% of control), agonist: MPLA (TLR4) […]",0.569
COc1cc(N2CCC(N3CCN(C)CC3)CC2)ccc1Nc1ncc(Cl)c(Nc2ccccc2P(C)(C)=O)n1,NF-kB SEAP reporter activity,RAW-Dual [2]; [9],1.15
same,NF-kB SEAP reporter activity,RAW-Dual [2]; [10],1.26
COc1cc(N2CCC(N3CCN(C)CC3)CC2)ccc1Nc1ncc(Cl)c(Nc2ccccc2S(=O)(=O)C(C)C)n1,NF-kB SEAP reporter activity,RAW-Dual [2]; [9],1.28
same,NF-kB SEAP reporter activity,RAW-Dual [2]; [10],0.939
C=CC(=O)Nc1cccc(Oc2nc(Nc3ccc(N4CCN(C)CC4)cc3OC)ncc2Cl)c1,NF-kB SEAP reporter activity,RAW-Dual [2]; [8],0.931
same,NF-kB SEAP reporter activity,RAW-Dual [2]; [7],0.977
COc1cc(N2CCC(N(C)C)CC2)ccc1Nc1ncc(Cl)c(Nc2ccccc2P(C)(C)=O)n1 (library stock concentration (final ~1000-fold dilution): 10 mM),NF-kB SEAP reporter activity,RAW-Dual [1]; agonist: LPS (TLR4) 0.1 ug/mL,1.87
same,NF-kB SEAP reporter activity,RAW-Dual [1]; [4],1.64
same,NF-kB SEAP reporter activity,RAW-Dual [1]; [5],1.03
same,NF-kB SEAP reporter activity,RAW-Dual [1]; [6],1.46
COc1cc(N2CCC(N(C)C)CC2)ccc1Nc1ncc(Cl)c(Nc2ccccc2P(C)(C)=O)n1,NF-kB SEAP reporter activity,RAW-Dual [2]; [8],1.64
same,NF-kB SEAP reporter activity,RAW-Dual [2]; [7],2.05
COc1cc(N2CCC(N3CCN(C)CC3)CC2)ccc1Nc1ncnc(Nc2ccccc2S(=O)(=O)C(C)C)n1 (library stock concentration (final ~1000-fold dilution): 10 mM),NF-kB SEAP reporter activity,RAW-Dual [1]; agonist: LPS (TLR4) 0.1 ug/mL,5.53
same,NF-kB SEAP reporter activity,RAW-Dual [1]; [4],0.961
same,NF-kB SEAP reporter activity,RAW-Dual [1]; [5],0.718
same,NF-kB SEAP reporter activity,RAW-Dual [1]; [6],1.04
C=CC(=O)Nc1cccc(Oc2nc(Nc3ccc(N4CCN(C)CC4)cc3OC)ncc2Cl)c1 (library stock concentration (final ~1000-fold dilution): 10 mM),NF-kB SEAP reporter activity,RAW-Dual [1]; agonist: LPS (TLR4) 0.1 ug/mL,0.915
same,NF-kB SEAP reporter activity,RAW-Dual [1]; [4],0.863
same,NF-kB SEAP reporter activity,RAW-Dual [1]; [5],0.802
same,NF-kB SEAP reporter activity,RAW-Dual [1]; [6],0.684
COc1cc(N2CCC(N3CCN(C)CC3)CC2)ccc1Nc1ncnc(Nc2ccccc2S(=O)(=O)C(C)C)n1,NF-kB SEAP reporter activity,RAW-Dual [2]; [8],0.945
same,NF-kB SEAP reporter activity,RAW-Dual [2]; [7],1.14
Cc1cc(Nc2ncc(Cl)c(Nc3ccccc3S(=O)(=O)C(C)C)n2)c(OC(C)C)cc1C1CCNCC1 (library stock concentration (final ~1000-fold dilution): 10 mM),NF-kB SEAP reporter activity,RAW-Dual [3]; agonist: LPS (TLR4) 0.1 ug/mL,0.198
same,NF-kB SEAP reporter activity,RAW-Dual [3]; [4],0.674
same,NF-kB SEAP reporter activity,RAW-Dual [3]; [5],0.845
same,NF-kB SEAP reporter activity,RAW-Dual [3]; [6],0.455
COc1cc(N2CCC(N3CCN(C)CC3)CC2)ccc1Nc1ncc(Cl)c(Nc2ccccc2P(C)(C)=O)n1 (library stock concentration (final ~1000-fold dilution): 2 mM),NF-kB SEAP reporter activity,RAW-Dual [1]; agonist: LPS (TLR4) 0.1 ug/mL,2.66
same,NF-kB SEAP reporter activity,RAW-Dual [1]; [4],1.27
same,NF-kB SEAP reporter activity,RAW-Dual [1]; [5],1.28
same,NF-kB SEAP reporter activity,RAW-Dual [1]; [6],1.66
